# Experimental data: PMC7862700, “An all-to-all approach to the identification of sequence-specific readers for epigenetic DNA modifications on cytosine”
# Assays:
# Test in all cases: DAPPL (digital affinity profiling via proximity ligation, sequencing); 10 mM Tris-HCl pH 7.5, 50 mM NaCl, 1 mM DTT, 4% glycerol, room temperature, 30 min; GST-TFs on glutathione beads, 16-mer random dsDNA library, 0.1% formaldehyde crosslink after washing; high values mean tight binding
# [1] = target: T1, FLI1 (Homo sapiens, UniProt Q01543 1-452); details: protein: recombinant; tags: N-terminal GST; dsDNA, one strand shown
# T1 sequence: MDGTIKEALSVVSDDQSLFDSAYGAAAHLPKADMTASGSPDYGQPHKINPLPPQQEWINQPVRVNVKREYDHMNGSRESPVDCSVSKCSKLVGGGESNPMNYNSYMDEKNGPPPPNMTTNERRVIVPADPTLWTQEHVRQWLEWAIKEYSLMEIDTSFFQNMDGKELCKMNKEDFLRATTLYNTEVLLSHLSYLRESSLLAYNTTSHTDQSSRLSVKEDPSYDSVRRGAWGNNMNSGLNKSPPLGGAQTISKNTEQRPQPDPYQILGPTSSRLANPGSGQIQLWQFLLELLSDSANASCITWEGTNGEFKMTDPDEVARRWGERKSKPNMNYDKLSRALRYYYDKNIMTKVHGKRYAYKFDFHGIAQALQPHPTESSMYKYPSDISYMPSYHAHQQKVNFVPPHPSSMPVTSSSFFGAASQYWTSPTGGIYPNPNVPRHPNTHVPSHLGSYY
# Outline: (§1)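 Human transcription factors carrying a GST fusion were produced in yeast, bound to glutathione beads, tagged with DNA barcodes and pooled together with a tag-only sample. Each pool was held with 200 nmole of a random double-stranded 16-mer DNA library in Tris/NaCl/DTT/glycerol buffer for 30 min at room temperature, then washed, crosslinked in 0.1% formaldehyde, proximity-ligated with BsaI/T4 ligase (1 h, 37 °C), PCR-amplified and sequenced on an Illumina NextSeq500. Binding signal is the read frequency of each hexamer for a given factor divided by its frequency in the tag-only sample.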
# [2] = target: T2, ELK1 (Homo sapiens, UniProt P19419 1-428); details: protein: recombinant; tags: N-terminal GST; dsDNA, one strand shown
# T2 sequence: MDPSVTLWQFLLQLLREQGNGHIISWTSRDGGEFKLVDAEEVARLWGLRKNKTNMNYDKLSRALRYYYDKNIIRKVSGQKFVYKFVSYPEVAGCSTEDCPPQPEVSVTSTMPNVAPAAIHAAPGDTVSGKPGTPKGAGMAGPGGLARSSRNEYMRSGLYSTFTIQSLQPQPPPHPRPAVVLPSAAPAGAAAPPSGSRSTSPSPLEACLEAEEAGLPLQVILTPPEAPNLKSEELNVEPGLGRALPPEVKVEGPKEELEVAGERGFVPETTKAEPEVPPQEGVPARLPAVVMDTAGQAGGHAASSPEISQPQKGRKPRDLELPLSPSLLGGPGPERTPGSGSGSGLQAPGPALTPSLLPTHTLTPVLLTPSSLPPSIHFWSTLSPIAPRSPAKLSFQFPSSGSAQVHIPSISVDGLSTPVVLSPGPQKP
# Outline: as §1
# [3] = target: T3, GABPA (Homo sapiens, UniProt Q06546 1-454); details: protein: recombinant; tags: N-terminal GST; dsDNA, one strand shown
# T3 sequence: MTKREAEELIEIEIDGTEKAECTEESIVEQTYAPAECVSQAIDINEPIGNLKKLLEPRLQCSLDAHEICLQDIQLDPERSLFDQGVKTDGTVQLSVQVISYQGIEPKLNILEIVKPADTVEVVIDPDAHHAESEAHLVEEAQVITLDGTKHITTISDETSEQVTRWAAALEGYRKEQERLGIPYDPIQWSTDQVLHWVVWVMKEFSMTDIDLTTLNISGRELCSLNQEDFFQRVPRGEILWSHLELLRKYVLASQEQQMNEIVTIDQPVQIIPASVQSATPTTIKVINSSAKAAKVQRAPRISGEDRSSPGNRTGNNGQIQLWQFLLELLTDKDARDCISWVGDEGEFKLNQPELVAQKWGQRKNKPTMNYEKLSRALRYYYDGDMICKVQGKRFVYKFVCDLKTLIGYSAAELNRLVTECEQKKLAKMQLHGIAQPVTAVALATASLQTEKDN
# Outline: as §1
# [4] = target: T4, ERG (Homo sapiens, UniProt P11308 1-479); details: protein: recombinant; tags: N-terminal GST; dsDNA, one strand shown
# T4 sequence: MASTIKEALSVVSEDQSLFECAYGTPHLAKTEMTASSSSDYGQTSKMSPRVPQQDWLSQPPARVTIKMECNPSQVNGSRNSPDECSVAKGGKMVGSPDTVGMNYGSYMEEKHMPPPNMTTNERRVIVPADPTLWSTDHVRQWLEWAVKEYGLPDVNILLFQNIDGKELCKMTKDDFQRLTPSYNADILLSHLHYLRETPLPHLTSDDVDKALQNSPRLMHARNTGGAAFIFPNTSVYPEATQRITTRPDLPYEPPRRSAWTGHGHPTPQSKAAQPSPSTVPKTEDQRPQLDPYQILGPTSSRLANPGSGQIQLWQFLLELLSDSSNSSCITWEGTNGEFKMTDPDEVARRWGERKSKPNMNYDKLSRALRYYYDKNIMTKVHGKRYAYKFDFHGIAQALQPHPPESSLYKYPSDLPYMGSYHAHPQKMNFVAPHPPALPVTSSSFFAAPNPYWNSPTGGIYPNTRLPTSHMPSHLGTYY
# Outline: as §1
# [5] = target: ELF1 (Homo sapiens, UniProt P32519 1-619); details: protein: recombinant; tags: N-terminal GST; dsDNA, one strand shown
# Outline: as §1
# [6] = target: T5, EHF (Homo sapiens, UniProt Q9NZC4 1-300); details: protein: recombinant; tags: N-terminal GST; dsDNA, one strand shown
# T5 sequence: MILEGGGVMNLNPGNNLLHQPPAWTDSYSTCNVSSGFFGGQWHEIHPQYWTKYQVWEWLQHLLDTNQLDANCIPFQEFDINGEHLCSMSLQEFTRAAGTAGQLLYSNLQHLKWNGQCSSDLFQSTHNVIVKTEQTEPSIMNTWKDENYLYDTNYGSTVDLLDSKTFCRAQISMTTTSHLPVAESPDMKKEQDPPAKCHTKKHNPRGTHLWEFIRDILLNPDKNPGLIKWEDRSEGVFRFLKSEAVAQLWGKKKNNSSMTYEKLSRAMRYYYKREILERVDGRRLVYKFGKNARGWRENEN
# Outline: as §1
# [7] = target: SPI1 (Homo sapiens, UniProt P17947 1-270); details: protein: recombinant; tags: N-terminal GST; dsDNA, one strand shown
# Outline: as §1
# [8] = target: SPIB (Homo sapiens, UniProt Q01892 1-262); details: protein: recombinant; tags: N-terminal GST; dsDNA, one strand shown
# Outline: as §1
# [9] = target: T6, ELK3 (Homo sapiens, UniProt P41970 1-407); details: protein: recombinant; tags: N-terminal GST; dsDNA, one strand shown
# T6 sequence: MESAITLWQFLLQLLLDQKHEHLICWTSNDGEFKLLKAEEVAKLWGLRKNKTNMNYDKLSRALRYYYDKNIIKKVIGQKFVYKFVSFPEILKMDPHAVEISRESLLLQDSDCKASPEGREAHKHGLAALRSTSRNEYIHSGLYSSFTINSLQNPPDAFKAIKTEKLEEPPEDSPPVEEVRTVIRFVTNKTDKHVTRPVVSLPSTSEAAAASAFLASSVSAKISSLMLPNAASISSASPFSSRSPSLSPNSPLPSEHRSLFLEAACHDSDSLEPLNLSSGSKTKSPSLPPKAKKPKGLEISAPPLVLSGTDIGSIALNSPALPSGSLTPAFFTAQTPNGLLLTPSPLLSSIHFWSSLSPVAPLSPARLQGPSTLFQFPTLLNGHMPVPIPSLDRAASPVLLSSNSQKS
# Outline: as §1
# [10] = target: T7, FEV (Homo sapiens, UniProt Q99581 1-238); details: protein: recombinant; tags: N-terminal GST; dsDNA, one strand shown
# T7 sequence: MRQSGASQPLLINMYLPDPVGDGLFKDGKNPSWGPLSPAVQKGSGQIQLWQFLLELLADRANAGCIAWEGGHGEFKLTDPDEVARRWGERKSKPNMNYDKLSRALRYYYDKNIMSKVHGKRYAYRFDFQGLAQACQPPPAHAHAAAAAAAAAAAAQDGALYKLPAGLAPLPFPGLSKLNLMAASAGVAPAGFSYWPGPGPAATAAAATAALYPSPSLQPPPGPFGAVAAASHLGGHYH
# Outline: as §1
# [11] = target: ETV5 (Homo sapiens, UniProt P41161 1-510); details: protein: recombinant; tags: N-terminal GST; dsDNA, one strand shown
# Outline: as §1
# [12] = target: HSF1 (Homo sapiens, UniProt Q00613 1-529); details: protein: recombinant; tags: N-terminal GST; chain copies: 3; dsDNA, one strand shown
# Outline: as §1
# [13] = target: T8, SPIC (Homo sapiens, UniProt Q8N5J4 1-248); details: protein: recombinant; tags: N-terminal GST; dsDNA, one strand shown
# T8 sequence: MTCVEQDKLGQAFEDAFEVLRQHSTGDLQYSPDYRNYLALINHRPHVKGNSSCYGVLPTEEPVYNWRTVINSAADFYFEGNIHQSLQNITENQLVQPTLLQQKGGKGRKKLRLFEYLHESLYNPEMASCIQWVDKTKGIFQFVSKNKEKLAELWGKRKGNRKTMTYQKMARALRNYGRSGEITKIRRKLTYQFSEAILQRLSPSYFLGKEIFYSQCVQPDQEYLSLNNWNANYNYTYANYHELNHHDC
# Outline: as §1
# [14] = target: ELF4 (Homo sapiens, UniProt Q99607 1-663); details: protein: recombinant; tags: N-terminal GST; dsDNA, one strand shown
# Outline: as §1
# [15] = target: T9, ELK4 (Homo sapiens, UniProt P28324-2 1-405); details: protein: recombinant; tags: N-terminal GST; dsDNA, one strand shown
# T9 sequence: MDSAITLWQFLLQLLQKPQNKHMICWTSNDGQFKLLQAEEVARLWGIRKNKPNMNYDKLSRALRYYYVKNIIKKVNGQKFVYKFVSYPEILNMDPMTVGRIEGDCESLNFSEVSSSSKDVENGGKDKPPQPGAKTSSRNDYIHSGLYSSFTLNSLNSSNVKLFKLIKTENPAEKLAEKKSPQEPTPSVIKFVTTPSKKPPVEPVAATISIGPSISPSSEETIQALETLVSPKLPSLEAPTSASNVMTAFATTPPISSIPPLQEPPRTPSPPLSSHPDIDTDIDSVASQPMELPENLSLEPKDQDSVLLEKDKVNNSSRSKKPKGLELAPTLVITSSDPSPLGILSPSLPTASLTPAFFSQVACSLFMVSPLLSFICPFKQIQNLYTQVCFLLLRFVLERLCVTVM
# Outline: as §1
# [16] = target: T10, ETV2 (Homo sapiens, UniProt O00321 1-342); details: protein: recombinant; tags: N-terminal GST; dsDNA, one strand shown
# T10 sequence: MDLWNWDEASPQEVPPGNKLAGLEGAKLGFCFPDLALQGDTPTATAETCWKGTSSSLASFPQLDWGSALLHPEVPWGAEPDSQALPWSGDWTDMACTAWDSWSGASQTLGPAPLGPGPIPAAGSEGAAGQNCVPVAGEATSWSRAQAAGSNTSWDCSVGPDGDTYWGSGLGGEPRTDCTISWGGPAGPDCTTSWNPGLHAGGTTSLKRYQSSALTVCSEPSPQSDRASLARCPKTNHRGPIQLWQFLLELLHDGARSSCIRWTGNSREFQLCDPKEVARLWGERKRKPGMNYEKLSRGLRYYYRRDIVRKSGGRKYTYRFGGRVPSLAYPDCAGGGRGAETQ
# Outline: as §1
# [17] = target: T11, ELF3 (Homo sapiens, UniProt P78545 1-371); details: protein: recombinant; tags: N-terminal GST; dsDNA, one strand shown
# T11 sequence: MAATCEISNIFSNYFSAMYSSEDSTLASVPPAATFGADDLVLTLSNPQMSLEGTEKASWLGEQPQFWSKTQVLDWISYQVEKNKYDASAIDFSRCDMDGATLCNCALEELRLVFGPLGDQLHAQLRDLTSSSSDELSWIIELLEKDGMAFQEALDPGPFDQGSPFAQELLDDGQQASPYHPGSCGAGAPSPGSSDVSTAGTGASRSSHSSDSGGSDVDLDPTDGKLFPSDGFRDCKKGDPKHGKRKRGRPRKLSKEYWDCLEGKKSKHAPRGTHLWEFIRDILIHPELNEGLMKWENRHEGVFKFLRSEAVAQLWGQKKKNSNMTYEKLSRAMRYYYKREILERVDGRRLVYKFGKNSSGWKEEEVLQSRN
# Outline: as §1
# [18] = target: CRX (Homo sapiens, UniProt O43186 1-299); details: protein: recombinant; tags: N-terminal GST; dsDNA, one strand shown
# Outline: as §1
# [19] = target: ETV1 (Homo sapiens, UniProt P50549 1-477); details: protein: recombinant; tags: N-terminal GST; dsDNA, one strand shown
# Outline: as §1
# Chain of CRX (O43186 whole entry): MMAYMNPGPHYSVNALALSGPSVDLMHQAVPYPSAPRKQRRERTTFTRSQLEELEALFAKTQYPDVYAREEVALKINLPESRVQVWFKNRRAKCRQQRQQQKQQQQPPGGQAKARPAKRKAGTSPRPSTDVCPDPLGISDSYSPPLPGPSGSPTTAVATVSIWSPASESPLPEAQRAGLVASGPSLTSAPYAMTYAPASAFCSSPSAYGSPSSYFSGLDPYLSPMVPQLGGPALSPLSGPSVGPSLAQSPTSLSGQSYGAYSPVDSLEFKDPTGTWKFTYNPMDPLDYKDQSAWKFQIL
# Chain of ELF4 (Q99607 whole entry): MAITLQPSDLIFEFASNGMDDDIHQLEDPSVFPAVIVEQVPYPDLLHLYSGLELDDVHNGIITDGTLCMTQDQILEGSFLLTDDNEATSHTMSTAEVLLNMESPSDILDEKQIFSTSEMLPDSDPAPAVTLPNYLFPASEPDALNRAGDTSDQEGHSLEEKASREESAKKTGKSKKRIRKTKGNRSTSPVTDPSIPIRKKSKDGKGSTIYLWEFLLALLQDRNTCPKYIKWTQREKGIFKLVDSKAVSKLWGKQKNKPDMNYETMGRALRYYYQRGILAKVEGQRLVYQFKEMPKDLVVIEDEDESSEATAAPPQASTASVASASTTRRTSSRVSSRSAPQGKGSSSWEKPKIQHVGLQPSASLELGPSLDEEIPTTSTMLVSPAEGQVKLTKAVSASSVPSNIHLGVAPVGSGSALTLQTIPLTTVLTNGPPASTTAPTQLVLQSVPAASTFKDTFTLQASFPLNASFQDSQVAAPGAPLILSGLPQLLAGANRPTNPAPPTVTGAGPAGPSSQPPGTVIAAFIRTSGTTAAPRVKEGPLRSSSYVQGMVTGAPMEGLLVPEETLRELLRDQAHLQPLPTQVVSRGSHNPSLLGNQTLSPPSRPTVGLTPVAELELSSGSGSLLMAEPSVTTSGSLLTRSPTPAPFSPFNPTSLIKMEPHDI
# Chain of ETV5 (P41161 whole entry): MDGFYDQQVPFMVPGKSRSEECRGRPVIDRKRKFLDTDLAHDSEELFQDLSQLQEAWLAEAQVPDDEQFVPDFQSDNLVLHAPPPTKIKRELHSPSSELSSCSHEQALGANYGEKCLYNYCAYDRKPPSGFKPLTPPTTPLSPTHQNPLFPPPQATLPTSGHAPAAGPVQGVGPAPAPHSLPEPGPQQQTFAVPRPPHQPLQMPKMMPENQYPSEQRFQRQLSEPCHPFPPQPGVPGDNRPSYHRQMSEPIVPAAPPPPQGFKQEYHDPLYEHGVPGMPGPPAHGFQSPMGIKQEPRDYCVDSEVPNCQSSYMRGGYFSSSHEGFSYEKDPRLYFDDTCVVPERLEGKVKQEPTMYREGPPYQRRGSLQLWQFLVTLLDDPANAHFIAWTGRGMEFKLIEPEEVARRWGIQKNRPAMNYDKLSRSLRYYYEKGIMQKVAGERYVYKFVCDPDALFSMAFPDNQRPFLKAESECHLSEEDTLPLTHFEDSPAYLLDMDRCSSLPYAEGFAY
# Chain of SPIB (Q01892 whole entry): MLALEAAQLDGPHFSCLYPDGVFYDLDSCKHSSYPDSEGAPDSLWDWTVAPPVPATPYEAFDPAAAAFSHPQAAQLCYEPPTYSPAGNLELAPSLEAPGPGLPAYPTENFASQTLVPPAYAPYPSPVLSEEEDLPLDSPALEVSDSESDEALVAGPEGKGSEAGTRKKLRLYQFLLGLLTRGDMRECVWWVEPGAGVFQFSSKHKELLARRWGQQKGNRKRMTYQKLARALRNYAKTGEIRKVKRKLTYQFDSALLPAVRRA
# Chain of ELF1 (P32519 whole entry): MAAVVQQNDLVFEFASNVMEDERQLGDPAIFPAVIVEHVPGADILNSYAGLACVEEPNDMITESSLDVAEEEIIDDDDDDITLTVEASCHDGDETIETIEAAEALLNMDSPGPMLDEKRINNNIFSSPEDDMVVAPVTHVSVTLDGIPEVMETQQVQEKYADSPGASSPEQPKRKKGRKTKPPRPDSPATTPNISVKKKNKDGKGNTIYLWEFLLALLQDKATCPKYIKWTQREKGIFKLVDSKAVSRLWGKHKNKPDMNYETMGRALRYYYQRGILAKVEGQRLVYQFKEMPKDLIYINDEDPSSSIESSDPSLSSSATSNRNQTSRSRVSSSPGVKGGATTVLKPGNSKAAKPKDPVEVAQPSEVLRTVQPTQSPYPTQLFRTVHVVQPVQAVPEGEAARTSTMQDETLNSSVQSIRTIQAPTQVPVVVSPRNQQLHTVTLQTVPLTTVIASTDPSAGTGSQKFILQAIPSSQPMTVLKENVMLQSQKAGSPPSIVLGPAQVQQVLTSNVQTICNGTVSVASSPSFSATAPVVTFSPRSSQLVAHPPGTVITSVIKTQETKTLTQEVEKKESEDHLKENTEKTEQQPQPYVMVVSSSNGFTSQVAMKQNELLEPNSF
# Chain of ETV1 (P50549 whole entry): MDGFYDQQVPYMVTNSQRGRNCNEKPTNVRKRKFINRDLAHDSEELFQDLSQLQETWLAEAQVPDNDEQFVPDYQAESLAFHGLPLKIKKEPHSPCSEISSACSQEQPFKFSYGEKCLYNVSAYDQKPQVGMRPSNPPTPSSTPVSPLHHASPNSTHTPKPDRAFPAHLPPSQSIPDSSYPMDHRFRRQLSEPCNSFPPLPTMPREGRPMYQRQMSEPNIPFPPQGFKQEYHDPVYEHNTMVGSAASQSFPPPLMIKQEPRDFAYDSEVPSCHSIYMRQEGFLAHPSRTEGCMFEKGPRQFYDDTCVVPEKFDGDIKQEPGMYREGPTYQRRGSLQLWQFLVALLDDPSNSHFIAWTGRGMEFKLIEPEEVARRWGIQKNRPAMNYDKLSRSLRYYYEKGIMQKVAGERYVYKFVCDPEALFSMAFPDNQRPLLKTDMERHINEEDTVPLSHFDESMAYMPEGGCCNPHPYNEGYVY
# Chain of HSF1 (Q00613 whole entry): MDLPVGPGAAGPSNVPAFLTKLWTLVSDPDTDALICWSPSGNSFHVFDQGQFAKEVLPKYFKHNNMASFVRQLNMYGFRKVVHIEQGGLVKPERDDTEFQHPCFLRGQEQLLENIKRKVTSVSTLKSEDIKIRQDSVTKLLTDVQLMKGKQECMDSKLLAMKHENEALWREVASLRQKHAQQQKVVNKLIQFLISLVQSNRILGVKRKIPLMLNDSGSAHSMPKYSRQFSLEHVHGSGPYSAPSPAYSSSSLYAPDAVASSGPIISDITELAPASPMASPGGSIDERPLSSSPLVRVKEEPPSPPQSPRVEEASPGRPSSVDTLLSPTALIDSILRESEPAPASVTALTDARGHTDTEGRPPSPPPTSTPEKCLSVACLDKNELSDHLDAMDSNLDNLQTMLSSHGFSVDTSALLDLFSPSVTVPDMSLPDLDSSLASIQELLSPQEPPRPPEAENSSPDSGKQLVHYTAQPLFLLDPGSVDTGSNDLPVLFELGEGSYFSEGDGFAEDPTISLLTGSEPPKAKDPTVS
sequence,measurement,setting,value
TGAATT,binding signal,[1],"1.15 fold enrichment (6-mer frequency, TF over GST control)"
same,binding signal,[2],"1.09 fold enrichment (6-mer frequency, TF over GST control)"
same,binding signal,[3],"1.19 fold enrichment (6-mer frequency, TF over GST control)"
same,binding signal,[4],"1.17 fold enrichment (6-mer frequency, TF over GST control)"
same,binding signal,[5],"1.1 fold enrichment (6-mer frequency, TF over GST control)"
same,binding signal,[6],"1.17 fold enrichment (6-mer frequency, TF over GST control)"
same,binding signal,[7],"1.22 fold enrichment (6-mer frequency, TF over GST control)"
same,binding signal,[8],"1.19 fold enrichment (6-mer frequency, TF over GST control)"
same,binding signal,[9],"1.06 fold enrichment (6-mer frequency, TF over GST control)"
same,binding signal,[10],"1.18 fold enrichment (6-mer frequency, TF over GST control)"
same,binding signal,[11],"1.15 fold enrichment (6-mer frequency, TF over GST control)"
same,binding signal,[12],"1.23 fold enrichment (6-mer frequency, TF over GST control)"
same,binding signal,[13],"1.34 fold enrichment (6-mer frequency, TF over GST control)"
same,binding signal,[14],"1.16 fold enrichment (6-mer frequency, TF over GST control)"
same,binding signal,[15],"1.01 fold enrichment (6-mer frequency, TF over GST control)"
same,binding signal,[16],"1.19 fold enrichment (6-mer frequency, TF over GST control)"
same,binding signal,[17],"1.12 fold enrichment (6-mer frequency, TF over GST control)"
same,binding signal,[18],"1.38 fold enrichment (6-mer frequency, TF over GST control)"
same,binding signal,[19],"1.23 fold enrichment (6-mer frequency, TF over GST control)"
